Data: ChEMBL document CHEMBL1961873, “Compounds: GSK PKIS; Assays: Nanosyn kinase panel” (2012)

Experiments:
[1] = target: Sphingosine kinase 1 (Homo sapiens) (UniProt Q9NYA1); conditions: at 1 µM;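 further: mean SPHK1 inhibition value reported from the GSK PKIS kinase panel screen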
[2] = target: T1, Sphingosine kinase 2 (Homo sapiens) (UniProt Q9NRA0); conditions: at 0.1 µM
T1 sequence (whole entry): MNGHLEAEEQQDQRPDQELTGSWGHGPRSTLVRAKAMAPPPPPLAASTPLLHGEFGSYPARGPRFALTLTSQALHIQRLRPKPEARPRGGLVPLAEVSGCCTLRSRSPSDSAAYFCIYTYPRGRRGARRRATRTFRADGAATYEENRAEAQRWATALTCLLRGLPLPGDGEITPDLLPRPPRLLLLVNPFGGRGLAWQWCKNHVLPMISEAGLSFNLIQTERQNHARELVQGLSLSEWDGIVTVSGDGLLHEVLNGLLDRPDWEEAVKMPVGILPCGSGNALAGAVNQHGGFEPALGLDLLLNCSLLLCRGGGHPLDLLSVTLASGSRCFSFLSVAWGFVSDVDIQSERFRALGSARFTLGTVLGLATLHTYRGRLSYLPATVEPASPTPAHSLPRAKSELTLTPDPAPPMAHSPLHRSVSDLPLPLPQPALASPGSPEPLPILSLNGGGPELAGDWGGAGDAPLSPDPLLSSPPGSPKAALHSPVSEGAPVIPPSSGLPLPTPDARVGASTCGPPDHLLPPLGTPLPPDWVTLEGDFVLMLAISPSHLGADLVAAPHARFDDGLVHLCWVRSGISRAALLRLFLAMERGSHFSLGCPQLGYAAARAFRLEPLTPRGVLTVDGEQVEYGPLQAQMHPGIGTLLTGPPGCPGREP

[3] = target: T1, Sphingosine kinase 2 (Homo sapiens); conditions: at 1 µM
[4] = target: Casein kinase II subunit alpha (Homo sapiens) (UniProt P68400); conditions: at 0.1 µM
[5] = target: Casein kinase II subunit alpha (Homo sapiens) (UniProt P68400); conditions: at 1 µM
[6] = target: T2, Inhibitor of nuclear factor kappa-B kinase subunit alpha (Homo sapiens) (UniProt O15111); conditions: at 0.1 µM
T2 sequence (whole entry): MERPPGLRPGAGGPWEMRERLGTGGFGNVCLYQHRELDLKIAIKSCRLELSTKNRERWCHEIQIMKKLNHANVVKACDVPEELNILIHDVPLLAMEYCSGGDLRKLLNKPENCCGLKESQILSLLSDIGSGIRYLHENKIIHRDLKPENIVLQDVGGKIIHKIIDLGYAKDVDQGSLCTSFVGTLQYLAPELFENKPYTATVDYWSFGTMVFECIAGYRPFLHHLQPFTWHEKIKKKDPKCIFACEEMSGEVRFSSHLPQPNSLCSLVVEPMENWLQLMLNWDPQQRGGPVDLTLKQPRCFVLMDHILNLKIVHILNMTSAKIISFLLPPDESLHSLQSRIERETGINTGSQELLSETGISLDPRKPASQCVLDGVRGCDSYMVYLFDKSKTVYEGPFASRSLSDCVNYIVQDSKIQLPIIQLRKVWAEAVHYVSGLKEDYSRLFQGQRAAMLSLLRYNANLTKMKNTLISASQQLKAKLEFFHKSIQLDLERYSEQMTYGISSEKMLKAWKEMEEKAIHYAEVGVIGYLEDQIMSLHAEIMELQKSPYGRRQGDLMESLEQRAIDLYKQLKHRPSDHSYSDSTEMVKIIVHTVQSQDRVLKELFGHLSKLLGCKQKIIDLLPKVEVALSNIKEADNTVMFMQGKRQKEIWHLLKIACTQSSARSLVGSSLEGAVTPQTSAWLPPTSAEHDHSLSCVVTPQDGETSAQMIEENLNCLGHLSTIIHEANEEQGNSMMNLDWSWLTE

[7] = target: T2, Inhibitor of nuclear factor kappa-B kinase subunit alpha (Homo sapiens); conditions: at 1 µM
[8] = target: T3, Inhibitor of nuclear factor kappa-B kinase subunit beta (Homo sapiens) (UniProt O14920); conditions: at 0.1 µM
T3 sequence (whole entry): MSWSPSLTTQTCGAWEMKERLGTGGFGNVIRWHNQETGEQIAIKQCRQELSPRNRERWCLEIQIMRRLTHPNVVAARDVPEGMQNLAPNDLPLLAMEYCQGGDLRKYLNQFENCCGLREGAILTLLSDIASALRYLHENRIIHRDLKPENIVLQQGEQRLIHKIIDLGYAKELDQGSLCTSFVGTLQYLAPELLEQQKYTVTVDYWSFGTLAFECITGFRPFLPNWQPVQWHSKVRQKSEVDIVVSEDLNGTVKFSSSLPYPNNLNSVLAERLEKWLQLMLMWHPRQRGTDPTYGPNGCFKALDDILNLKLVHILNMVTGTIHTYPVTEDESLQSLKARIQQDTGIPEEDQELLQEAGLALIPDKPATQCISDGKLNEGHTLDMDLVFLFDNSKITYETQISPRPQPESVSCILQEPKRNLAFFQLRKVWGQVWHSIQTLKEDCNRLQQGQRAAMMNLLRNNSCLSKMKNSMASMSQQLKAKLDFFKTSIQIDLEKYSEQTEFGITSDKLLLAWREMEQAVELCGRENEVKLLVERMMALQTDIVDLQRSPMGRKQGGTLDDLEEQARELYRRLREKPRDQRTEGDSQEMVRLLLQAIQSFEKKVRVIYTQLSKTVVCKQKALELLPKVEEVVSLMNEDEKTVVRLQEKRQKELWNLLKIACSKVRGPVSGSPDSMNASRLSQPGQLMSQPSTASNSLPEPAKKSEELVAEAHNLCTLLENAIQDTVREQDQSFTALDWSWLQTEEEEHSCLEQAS

[9] = target: T3, Inhibitor of nuclear factor kappa-B kinase subunit beta (Homo sapiens); conditions: at 1 µM
[10] = target: T4, Inhibitor of nuclear factor kappa-B kinase subunit epsilon (Homo sapiens) (UniProt Q14164); conditions: at 0.1 µM
T4 sequence (whole entry): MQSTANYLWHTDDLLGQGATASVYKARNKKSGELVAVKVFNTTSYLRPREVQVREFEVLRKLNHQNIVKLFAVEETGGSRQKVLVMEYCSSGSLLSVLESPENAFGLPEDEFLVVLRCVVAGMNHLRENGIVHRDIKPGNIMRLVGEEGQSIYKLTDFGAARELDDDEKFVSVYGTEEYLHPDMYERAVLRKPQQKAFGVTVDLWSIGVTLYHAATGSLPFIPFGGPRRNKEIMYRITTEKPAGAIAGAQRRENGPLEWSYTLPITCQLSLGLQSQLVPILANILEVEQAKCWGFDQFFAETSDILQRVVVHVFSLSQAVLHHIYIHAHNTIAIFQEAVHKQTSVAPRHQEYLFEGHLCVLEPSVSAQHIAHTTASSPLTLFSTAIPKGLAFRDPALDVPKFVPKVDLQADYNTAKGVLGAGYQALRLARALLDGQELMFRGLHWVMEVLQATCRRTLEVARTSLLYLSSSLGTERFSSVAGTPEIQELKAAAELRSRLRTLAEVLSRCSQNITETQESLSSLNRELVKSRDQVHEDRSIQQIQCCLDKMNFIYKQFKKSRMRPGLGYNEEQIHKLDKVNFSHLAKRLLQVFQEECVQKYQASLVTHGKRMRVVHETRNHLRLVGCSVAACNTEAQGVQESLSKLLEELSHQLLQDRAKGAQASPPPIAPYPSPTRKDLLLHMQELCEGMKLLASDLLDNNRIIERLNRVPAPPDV

[11] = target: T4, Inhibitor of nuclear factor kappa-B kinase subunit epsilon (Homo sapiens); conditions: at 1 µM
[12] = target: T5, Serine/threonine-protein kinase Nek1 (Homo sapiens) (UniProt Q96PY6); conditions: at 0.1 µM
T5 sequence (whole entry): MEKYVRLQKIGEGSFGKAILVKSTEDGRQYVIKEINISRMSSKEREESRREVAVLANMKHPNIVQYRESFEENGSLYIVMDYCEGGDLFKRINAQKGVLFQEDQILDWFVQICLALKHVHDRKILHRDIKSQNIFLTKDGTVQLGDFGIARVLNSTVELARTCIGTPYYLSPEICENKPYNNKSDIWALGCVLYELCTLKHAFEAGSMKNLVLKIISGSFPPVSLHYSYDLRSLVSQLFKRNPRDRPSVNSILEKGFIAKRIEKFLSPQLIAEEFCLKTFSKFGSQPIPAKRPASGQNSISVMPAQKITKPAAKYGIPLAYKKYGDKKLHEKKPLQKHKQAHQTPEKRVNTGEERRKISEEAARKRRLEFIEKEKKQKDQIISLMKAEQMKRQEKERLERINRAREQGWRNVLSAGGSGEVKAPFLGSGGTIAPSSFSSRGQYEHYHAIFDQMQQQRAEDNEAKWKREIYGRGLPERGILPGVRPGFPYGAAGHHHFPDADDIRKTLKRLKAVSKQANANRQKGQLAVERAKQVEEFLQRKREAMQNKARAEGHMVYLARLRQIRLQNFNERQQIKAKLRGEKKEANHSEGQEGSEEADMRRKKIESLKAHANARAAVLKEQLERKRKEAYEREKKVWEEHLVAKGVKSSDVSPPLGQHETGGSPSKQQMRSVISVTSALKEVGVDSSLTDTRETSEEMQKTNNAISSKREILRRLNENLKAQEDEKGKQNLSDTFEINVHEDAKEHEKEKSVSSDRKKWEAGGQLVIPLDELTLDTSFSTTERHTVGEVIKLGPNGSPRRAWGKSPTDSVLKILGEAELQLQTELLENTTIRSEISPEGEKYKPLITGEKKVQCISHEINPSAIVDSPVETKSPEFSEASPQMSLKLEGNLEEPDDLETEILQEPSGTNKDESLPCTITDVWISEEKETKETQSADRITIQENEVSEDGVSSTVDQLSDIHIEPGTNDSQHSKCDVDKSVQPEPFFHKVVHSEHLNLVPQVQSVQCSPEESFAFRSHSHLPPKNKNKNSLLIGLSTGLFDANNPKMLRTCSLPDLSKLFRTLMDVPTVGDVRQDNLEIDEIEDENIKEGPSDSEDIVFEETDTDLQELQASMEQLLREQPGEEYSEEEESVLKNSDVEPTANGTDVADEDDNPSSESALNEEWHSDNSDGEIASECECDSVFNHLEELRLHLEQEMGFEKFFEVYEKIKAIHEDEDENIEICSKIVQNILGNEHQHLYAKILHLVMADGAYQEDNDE

[13] = target: T5, Serine/threonine-protein kinase Nek1 (Homo sapiens); conditions: at 1 µM
[14] = target: T6, Serine/threonine-protein kinase Nek2 (Homo sapiens) (UniProt P51955); conditions: at 0.1 µM
T6 sequence (whole entry): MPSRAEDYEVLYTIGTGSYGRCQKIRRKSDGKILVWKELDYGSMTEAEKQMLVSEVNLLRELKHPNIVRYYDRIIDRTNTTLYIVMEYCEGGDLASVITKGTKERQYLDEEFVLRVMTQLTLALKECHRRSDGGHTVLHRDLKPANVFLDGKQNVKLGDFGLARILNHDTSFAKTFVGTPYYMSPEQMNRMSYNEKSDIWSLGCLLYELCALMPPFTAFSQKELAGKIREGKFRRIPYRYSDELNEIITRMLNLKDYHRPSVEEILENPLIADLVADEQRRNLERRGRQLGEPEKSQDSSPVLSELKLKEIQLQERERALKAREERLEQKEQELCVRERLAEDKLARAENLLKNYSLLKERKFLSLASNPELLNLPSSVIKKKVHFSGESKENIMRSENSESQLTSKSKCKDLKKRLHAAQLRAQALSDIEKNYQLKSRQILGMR

[15] = target: T6, Serine/threonine-protein kinase Nek2 (Homo sapiens); conditions: at 1 µM
[16] = target: Serine/threonine-protein kinase Nek6 (Homo sapiens) (UniProt Q9HC98); conditions: at 0.1 µM
[17] = target: Serine/threonine-protein kinase Nek6 (Homo sapiens) (UniProt Q9HC98); conditions: at 1 µM
[18] = target: Serine/threonine-protein kinase Nek7 (Homo sapiens) (UniProt Q8TDX7); conditions: at 0.1 µM
[19] = target: Serine/threonine-protein kinase Nek7 (Homo sapiens) (UniProt Q8TDX7); conditions: at 1 µM
[20] = target: T7, Serine/threonine-protein kinase Nek9 (Homo sapiens) (UniProt Q8TD19); conditions: at 0.1 µM;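 further: reported value is the mean percent inhibition of NEK9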
T7 sequence (whole entry): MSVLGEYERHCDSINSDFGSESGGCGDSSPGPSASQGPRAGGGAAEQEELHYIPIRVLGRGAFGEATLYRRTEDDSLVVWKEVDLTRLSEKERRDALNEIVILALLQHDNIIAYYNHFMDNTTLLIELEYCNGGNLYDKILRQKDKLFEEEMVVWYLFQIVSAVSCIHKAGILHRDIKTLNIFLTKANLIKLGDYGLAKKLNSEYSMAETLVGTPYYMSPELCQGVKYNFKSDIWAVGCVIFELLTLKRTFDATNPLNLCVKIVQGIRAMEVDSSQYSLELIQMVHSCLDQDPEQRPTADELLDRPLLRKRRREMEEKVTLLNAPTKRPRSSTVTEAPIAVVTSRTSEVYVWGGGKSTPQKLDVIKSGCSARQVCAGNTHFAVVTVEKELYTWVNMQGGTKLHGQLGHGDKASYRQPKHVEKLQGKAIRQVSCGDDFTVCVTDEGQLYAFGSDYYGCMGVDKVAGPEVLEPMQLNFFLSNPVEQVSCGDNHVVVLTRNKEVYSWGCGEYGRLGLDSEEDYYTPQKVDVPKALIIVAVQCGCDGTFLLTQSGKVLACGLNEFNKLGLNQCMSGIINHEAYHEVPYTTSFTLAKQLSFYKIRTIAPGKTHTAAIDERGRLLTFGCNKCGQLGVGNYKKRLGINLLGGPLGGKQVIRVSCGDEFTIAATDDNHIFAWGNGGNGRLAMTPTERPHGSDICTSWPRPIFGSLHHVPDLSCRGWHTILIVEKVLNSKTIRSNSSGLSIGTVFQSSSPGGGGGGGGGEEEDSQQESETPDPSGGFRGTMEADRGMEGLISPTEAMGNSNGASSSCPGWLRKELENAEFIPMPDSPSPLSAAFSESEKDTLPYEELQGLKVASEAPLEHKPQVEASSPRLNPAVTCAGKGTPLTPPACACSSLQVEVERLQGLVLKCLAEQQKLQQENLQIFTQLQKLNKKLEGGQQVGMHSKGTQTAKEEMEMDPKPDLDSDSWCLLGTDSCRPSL

Serine/threonine-protein kinase Nek7 (Homo sapiens), sequence (Q8TDX7 whole entry, looked up): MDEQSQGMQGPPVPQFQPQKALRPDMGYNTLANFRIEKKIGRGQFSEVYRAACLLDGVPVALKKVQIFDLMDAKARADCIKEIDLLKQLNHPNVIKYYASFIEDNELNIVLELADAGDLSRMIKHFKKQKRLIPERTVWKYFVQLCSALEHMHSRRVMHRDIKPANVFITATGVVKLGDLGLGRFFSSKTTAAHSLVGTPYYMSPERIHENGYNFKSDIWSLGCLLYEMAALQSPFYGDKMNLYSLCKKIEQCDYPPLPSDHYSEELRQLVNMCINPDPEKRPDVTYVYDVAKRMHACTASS
Serine/threonine-protein kinase Nek6 (Homo sapiens), sequence (Q9HC98 whole entry): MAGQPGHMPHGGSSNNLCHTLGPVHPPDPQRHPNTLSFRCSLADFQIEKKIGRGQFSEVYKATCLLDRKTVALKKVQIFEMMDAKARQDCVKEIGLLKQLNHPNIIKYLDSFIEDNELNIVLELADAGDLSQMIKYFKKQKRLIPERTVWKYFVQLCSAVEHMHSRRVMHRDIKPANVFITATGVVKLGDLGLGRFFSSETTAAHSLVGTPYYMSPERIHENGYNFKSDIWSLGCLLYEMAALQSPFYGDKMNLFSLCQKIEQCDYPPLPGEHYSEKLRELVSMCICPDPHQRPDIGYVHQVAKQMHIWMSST
Casein kinase II subunit alpha (Homo sapiens), sequence (P68400 whole entry, looked up): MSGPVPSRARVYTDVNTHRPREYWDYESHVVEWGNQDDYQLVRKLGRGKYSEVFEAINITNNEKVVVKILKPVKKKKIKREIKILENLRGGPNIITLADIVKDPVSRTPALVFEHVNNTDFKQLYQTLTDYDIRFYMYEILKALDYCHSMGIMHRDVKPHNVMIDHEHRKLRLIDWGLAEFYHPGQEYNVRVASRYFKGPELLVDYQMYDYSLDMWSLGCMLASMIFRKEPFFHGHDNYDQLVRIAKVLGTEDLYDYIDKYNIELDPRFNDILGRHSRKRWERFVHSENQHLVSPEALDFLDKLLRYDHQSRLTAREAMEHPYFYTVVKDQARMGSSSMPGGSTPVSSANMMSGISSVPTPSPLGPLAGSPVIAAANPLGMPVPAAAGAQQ
Sphingosine kinase 1 (Homo sapiens), sequence (Q9NYA1 whole entry): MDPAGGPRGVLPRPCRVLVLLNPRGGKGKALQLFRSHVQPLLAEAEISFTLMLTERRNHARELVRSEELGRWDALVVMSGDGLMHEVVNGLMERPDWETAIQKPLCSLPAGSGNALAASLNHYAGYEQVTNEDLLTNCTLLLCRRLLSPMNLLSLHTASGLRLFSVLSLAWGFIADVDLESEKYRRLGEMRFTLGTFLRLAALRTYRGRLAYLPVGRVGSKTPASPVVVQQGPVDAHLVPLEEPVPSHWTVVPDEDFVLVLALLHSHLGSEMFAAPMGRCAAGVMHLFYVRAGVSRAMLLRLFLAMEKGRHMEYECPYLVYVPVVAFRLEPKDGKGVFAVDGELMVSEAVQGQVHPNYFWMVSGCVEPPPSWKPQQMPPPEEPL

O=C(Nc1n[nH]c2cc(-c3cc(F)ccc3F)ccc12)C1CC1
inhibition [1]: -2.44%
inhibition [2]: 2.23%
inhibition [3]: 0.13%
inhibition [4]: 2.27%
inhibition [5]: 2.39%
inhibition [6]: 8.06%
inhibition [7]: 7.87%
inhibition [8]: 4.95%
inhibition [9]: 5.11%
inhibition [10]: 4.29%
inhibition [11]: 6.78%
inhibition [12]: 1.23%
inhibition [13]: 0.65%
inhibition [14]: 3.53%
inhibition [15]: 2.03%
inhibition [16]: 1.92%
inhibition [17]: -0.92%
inhibition [18]: 6.28%
inhibition [19]: 3.5%
inhibition [20]: 11.6%
